Source: PubChem
GRIN3A LBD mod: NR3A (human) ligand-binding domain modulation | NR3A LBD differential scanning fluorimetry, Tm shift; 0% = protein alone, 100% = glycine-bound protein | Tm shift relative to glycine control, % at 25 µM | 340,000 compounds, 2.5% hits;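 active = melting temperature shift of at least 10% of the positive control shift, at one fixed dose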
HGIII-sPLA2 inh: Blocks human group III sPLA2 activity. Q9NZ20. QFRET BODIPY PC-A2 liposome hydrolysis, fluorescence. inhibition, % at 12.2 µM. 370,000 compounds, 0.56% hits;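 active = inhibition above mean plus 3 SD of compounds lying within the high and low control bounds, cut at about 19% in these data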;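 also: 0% = median of test compound wells and 100% = no enzyme DMSO wells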
Target sequence (Q9NZ20 whole entry, looked up): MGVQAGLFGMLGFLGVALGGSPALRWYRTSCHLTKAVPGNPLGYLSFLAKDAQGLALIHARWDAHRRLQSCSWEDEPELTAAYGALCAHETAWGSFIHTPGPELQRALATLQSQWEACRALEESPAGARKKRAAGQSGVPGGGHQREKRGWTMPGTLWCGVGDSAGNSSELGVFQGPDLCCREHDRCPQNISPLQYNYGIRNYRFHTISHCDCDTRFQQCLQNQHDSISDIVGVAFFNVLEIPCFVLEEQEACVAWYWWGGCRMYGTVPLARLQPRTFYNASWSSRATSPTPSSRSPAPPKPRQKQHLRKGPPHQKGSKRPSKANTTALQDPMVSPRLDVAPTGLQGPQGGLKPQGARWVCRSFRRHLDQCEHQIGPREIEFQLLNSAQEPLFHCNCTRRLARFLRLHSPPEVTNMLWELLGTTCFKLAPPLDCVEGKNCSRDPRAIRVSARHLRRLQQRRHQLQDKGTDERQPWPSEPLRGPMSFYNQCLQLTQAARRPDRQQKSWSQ
SUMO HTRF inh: inhibitors of human SUMOylation (UBC9); P63279; HTRF SUMOylation assay, SAE1/SAE2 + UBC9, in vitro; inhibition, % at 35 µM; 290,000 compounds, 0.36% hits; in the data active = inhibition above about 50%, passing the limit was not always enough; inconclusive = no clear call, values can overlap the other calls
UBC13 polyUb: human UBC13 polyubiquitination inhibition | inhibition, % at 20 µM | P61088 | 330,000 compounds, 0.47% hits | AID 485273 | UBC13 polyubiquitin chain formation, TR-FRET; in the data active = inhibition above about 45%, passing the limit was not always enough; inconclusive = no clear call, values can overlap the other calls
Numbers without * were called inactive; ? = inconclusive; . = no result given. Rows were chosen to be rich in hits. Some 3.3% of all compounds tested hit in one or more screens of this group.

SMILES	GRIN3A LBD mod	HGIII-sPLA2 inh	SUMO HTRF inh	UBC13 polyUb
O=C(COC(=O)CCc1c[nH]c2ccccc12)NCc1ccccc1	12*	-66	-19	9
COC(=O)[C@]12C[C@H](CC(=O)NCCCN3CCCC3=O)C(=O)N(CCc3ccc(OC)c(OC)c3)C1=C[C@H](C(C)C)O[C@@H]2C1CC1	.	-2	.	.
COC(=O)[C@]12C[C@H](CC(=O)NCC34CC5CC(CC(C5)C3)C4)C(=O)N(CCC3=CCCCC3)C1=C[C@H](C(C)C)O[C@@H]2C1CC1	.	-6	.	.
C=CCN(CC#Cc1ccc(C(F)(F)F)cc1)CC=C	.	1	.	.
O=C(Nc1ccc(Oc2ccc3c(c2)C(=O)N(c2ccc(O)cc2)C3=O)cc1)c1cccs1	16*	-3	0	-15
CCS(=O)(=O)C(C)(CCl)C(=O)Nc1ccc(C(=O)OC)cc1 (configuration not stated)	12*	-12	7	3
O=C(CCS(=O)(=O)c1cc2c(cc1Br)CCN2C(=O)C1CC1)N1CCN(c2ccccn2)CC1	.	-1	.	.
C#CCOCCOCCOCCNc1nc(N2CCN(C(=O)[C@H]([C@@H](C)CC)n3cc([C@@H](N)CC(C)C)nn3)CC2)nc(N2CCN(C(=O)[C@H](Cc3cc4ccccc4[nH]3)n3cc([C@@H](N)C(C)CC)nn3)CC2)n1 (some centres not stated)	.	.	-13	81*
CNC(=S)NNC(=O)c1cccc(C(F)(F)F)c1	0	6	-6	8
CN1Cc2c(N3CCOCC3)nc3sc(C#N)c(N)c3c2CC1(C)C	0	-6	44	-13
CC(=O)CC[C@H]1CC[C@]2(CCCN(C(=O)C(C)(C)C)C2)O1	.	3	.	.
CC(C)CNS(=O)(=O)/C=C/c1ccccc1CNC(=O)OC(C)(C)C	.	10	.	.
Cn1cc(/C=C2/SC(=O)N(CC(=O)Nc3ccc4c(c3)OCO4)C2=O)c2ccccc21	-1	-3	32	-25
Clc1ccc(-c2c[nH]c3ccccc23)nn1	18*	0	11	-6
N#C/C(=N/Nc1ccc(OC(F)(F)F)cc1)C(N)=S	16*	-8	7	-2
CC1=NN(C(N)=S)C(=O)C1N=Nc1cccc(Cl)c1 (configuration not stated)	7	-3	12	0
OCCN1CCN(CC(O)COCc2ccc3c(c2)OCO3)CC1 (configuration not stated)	11*	9	15	4
NC(=O)CC[C@H](NC(=O)OCc1ccccc1)C(=O)OCc1ccc(Cl)cc1	-2	-8	-22	5
CCc1ccc2nc(NC(=O)CN3C(=O)NC4(CCCC4)C3=O)sc2c1	11*	-16	.	11
C=CCOc1ccc(/C=C2\C(=N)N3N=C(S(=O)(=O)CC)SC3=NC2=O)cc1OC	11*	-6	-2	-11
CC[C@H](CCCc1ccc(F)cc1)CN(Cc1ccc(OC)cc1)S(=O)(=O)c1ccc(C)cc1	.	6	.	.
COc1ccc(Cn2cc(CN3[C@@H](C)COc4cc(Br)ccc4S3(=O)=O)nn2)cc1	.	1	.	.
CCN(CC)CCN1C(=O)c2ccccc2NC1c1ccc(C)cc1 (configuration not stated)	14*	1	23	9
O=C(Nc1ccc(O)c(-c2nc3ccccc3s2)c1)c1cccs1	26*	12	17	-38
Cc1occc1-c1nnc(SCC(=O)N2CCN(c3ncccn3)CC2)n1-c1ccccc1	.	1	.	.
SMILES	GRIN3A LBD mod	HGIII-sPLA2 inh	SUMO HTRF inh	UBC13 polyUb
CCOC(=O)c1[nH]c2ccc(OC)cc2c1NC(=S)N1CCN(c2cccc(Cl)c2)CC1	13*	8	-15	5
CC1CCN(S(=O)(=O)c2ccc(NC(=O)[C@@H]3CCCC[C@@H]3C(=O)O)cc2)CC1	0	0	10	0
CCOc1cc(/C=N/NC(=O)c2cc3c(ccc4ccccc43)o2)ccc1O	28*	-14	20	0
COC(=O)[C@]12C[C@H](CC(=O)NCc3ccccc3)C(=O)N(CCc3ccc(OC)c(OC)c3)C1=C[C@H](COCc1ccccc1)O[C@@H]2C	.	-7	.	.
CC(=O)c1ccc(NC(=O)CC2Nc3cccc4cccc(c34)NC2=O)cc1 (configuration not stated)	-5	-9	96*	-29
Cc1nc(Cl)cc(N/N=C/c2ccc(O)cc2O)n1	19*	-10	1	-11
CC(=O)Nc1ccc(Nc2cc(C)c3ccccc3n2)cc1	13*	-13	6	7
COc1cccc(C(C[N+](=O)[O-])c2c(C)[nH]n(-c3ccccc3)c2=O)c1 (configuration not stated)	3	-6	97*	-23
O=C(c1cc(COc2ccc(F)cc2Cl)on1)N1CCCCCC1	15*	-8	7	-1
Cn1c(N)c(C(=O)COC(=O)c2cc(C3CC3)nc3ccccc23)c(=O)n(Cc2ccccc2)c1=O	18*	-3	-37	-4
Cc1cc(C)c2ccc(Cl)cc2n1	-2	-7	2	-10
CC(C)C(=O)Nc1cccc(NC(=S)NC(=O)c2ccc3c(c2)OCO3)c1	12*	8	10	-7
Cc1nn(-c2ccccc2)c(N)c1-c1ccccc1	1	3	1	-2
COC(=O)c1sc(NC(C)=O)c(C(=O)OC)c1C	-1	-2	10	3
COc1cccc(Nc2nc(-c3cccc(N4C(=O)c5ccccc5C4=O)c3)cs2)c1	33*	1	-4	0
CN(C)c1ccc(NC(=O)NC2CCCCN(Cc3cccc(Cl)c3)C2=O)cc1 (configuration not stated)	.	16	.	.
CC(=O)Nc1ccc(/C=C/c2ccc3cccc([N+](=O)[O-])c3n2)cc1	26*	-17	5	-4
CCOC(=O)c1c(N)sc(C(=O)Nc2ccccc2F)c1C	-15	8	8	1
O=C(CN(CCc1ccccc1)S(=O)(=O)c1ccccc1)N1CCOCC1	.	-1	.	.
COC(=O)[C@]1(CNC(=O)C(F)(F)F)CC(=O)N(C)[C@@H]1c1ccccc1	.	6	.	.
O=C1C=CC(=O)N1c1ccc(OC(F)F)cc1	-2	20*	-3	.
Cc1cccc(NC(=O)c2cc(-c3cc(C)cc(C)c3O)n[nH]2)c1	36*	-11	1	4
COc1ccc(-c2[nH]ncc2-c2ccc3c(c2)OCCO3)c(O)c1	0	-22	8	18
CCOc1ccc(OCc2ccc(C(=O)Nc3cccnc3)cc2)cc1	2	-1	.	3
O=C(NNC(=O)c1cccs1)Nc1cccc(Cl)c1	1	-2	-24	-5
SMILES	GRIN3A LBD mod	HGIII-sPLA2 inh	SUMO HTRF inh	UBC13 polyUb
CCOC(=O)C(=O)N1CCC(C(=O)NC2CCCc3ccccc32)CC1 (configuration not stated)	.	10	.	.
Cc1ccc(N2CCN(c3ccc(NCc4nc5ccccc5n4C)cc3)CC2)cc1	13*	-3	32	-35
CCN1CCC(O)(/C=C/c2ccc(C(C)C)cc2)C(C(=O)/C=C/c2ccc(C(C)C)cc2)C1 (configuration not stated)	24*	-26	.	.
O=C1NC(=S)S/C1=C\c1ccc(SCc2ccco2)o1	-3	.	63*	.
COc1ccc(NC(=O)Nc2ccc(N(C)C)cc2)cc1	12*	12	-4	-21
COCCCN1CCC2(CCC(c3ccccc3)CC2)C1=O (configuration not stated)	.	0	.	.
C[C@@H]1CCN(C2CC2)S(=O)(=O)c2ccc(N3CC[C@H](N(C)C)C3)cc2O1	.	10	.	.
CN1C(=O)c2cc(NC(=O)Nc3ccccc3F)ccc2OC[C@H]2O[C@@H](CC(=O)NCc3ccc(-c4ccccc4)cc3)CC[C@@H]21	.	-31	.	.
